Assay results reported in PubChem BioAssay.
Several values for one entry are separate records, joined by “and”; a condition that tells them apart may be missing. Equal entries are not always repeated. Values without a mark were called inactive. No rule for the calls is given here.

These compounds were tested against L-lactate dehydrogenase (Plasmodium falciparum (isolate CDC / Honduras)) (UniProt Q27743) (assay: PfLDH activity inhibition – cell lysate, 3D7 strain, counter-screen for P. falciparum growth inhibition project (AID 2304;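 also: 0% = vehicle and 100% = reference inhibitor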)). Details: P. falciparum 3D7 crude extract, LDH APAD/NBT absorbance; at 2 µM; active compounds read high.
L-lactate dehydrogenase (Plasmodium falciparum (isolate CDC / Honduras)), sequence (Q27743 whole entry, looked up): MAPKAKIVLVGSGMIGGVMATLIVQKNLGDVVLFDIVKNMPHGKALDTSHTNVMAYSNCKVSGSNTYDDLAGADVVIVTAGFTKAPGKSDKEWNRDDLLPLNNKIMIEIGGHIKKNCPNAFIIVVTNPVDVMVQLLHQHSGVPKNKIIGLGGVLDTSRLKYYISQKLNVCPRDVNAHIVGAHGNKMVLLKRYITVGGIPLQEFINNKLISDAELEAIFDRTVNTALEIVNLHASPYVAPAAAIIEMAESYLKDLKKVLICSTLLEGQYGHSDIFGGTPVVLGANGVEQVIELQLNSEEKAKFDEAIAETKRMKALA

| Compound | inhibition |
| --- | --- |
| Cc1cc(C2CCN(CCCCNC(=O)c3ccc(NC(=O)c4ccc(Cl)cc4)cc3)CC2)c(C)cc1OCc1cccnc1 | 0% |
| CN1CCCN(Cc2ccc(-c3cccc(NC(=O)c4ccc(F)cc4)c3)cc2)CC1 | 1% |
| CCCS(=O)(=O)N1CCC(CO)(Cc2ccccc2C(F)(F)F)CC1 | -2% |
| Oc1ccc(CCNc2nc(NCCCOc3ccccc3-c3ccc(F)cc3)nc(N3CCNCC3)n2)cc1 | -1% |
| O=C(Nc1cccc(-c2cccc(-c3nc4ccccc4[nH]3)c2)c1)N[C@@H]1C[C@H]1c1ccccc1 | 2% and 1% |
| O=C(Nc1ccc(-c2cccc(-c3nc4ccc(C(F)(F)F)cc4[nH]3)c2)cc1)c1cccnc1 | -5% |
| COc1ccc(Cl)cc1S(=O)(=O)Nc1cccc(CCN2CCC(N3CCCCC3)CC2)c1 | 4% |
| COc1ccc(-n2ccnc2SCC(=O)Nc2cc(C)ccc2C)c(OC)c1 | -3% |
| O=S(=O)(NCCN1CCCC1)c1cccc(-c2ccccc2CNC2Cc3ccccc3C2)c1 | -3% |
| CCOC(=O)C(C)(C)Oc1ccc(C(=C2CC(C)(C)CC(C)(C)C2)c2ccc(O)cc2)cc1 | 1% |
| Cc1nc(-c2ccc(-c3ccc(NC(=O)c4coc5ccc(N6C[C@@H](C)N[C@@H](C)C6)cc45)cc3)c(C)c2)no1 | 1% |
| c1ccc(Oc2ccc(Nc3ccnc4cc(-c5ccc(CN6CCOCC6)o5)ccc34)cc2)nc1 | 0% |
| COc1ccc2nc(C)cc(NN=Cc3ccccc3Cl)c2c1 | 5% |
| COc1ccc2nccc([C@@H](O)CN3CCC(NCc4ccc5nnsc5c4)CC3)c2c1 | 5% |
| CC(C)(C)C1CCc2nc(N)nc(N)c2C1 (configuration not stated) | 6% |
| CCN(CC)C(=NCCCCCCN=C(NC(N)=NCc1cccc(Cl)c1)N(CC)CC)NC(N)=NCc1cccc(Cl)c1 | -8% |
| O=C(NC1CC1)c1cnc(N2CCCC(c3ccccc3)C2)c(Cl)c1 (configuration not stated) | -3% |
| Cc1cc(NCCC(=O)NCCc2ccccc2)nc(NCCc2ccc(F)cc2)n1 | -1% |
| CC1(CCc2ccccc2)N=C(N)N=C(N)C1c1ccc(Cl)c(Cl)c1 (configuration not stated) | -8% |

| Compound | inhibition |
| --- | --- |
| Cn1nccc1C(=O)NCCNCc1ccc(-c2ccc(-c3nc4ccc(C(F)(F)F)cc4[nH]3)cc2)cc1 | -2% |
| O=C(Nc1ccc(CN2CCN(S(=O)(=O)c3ccc(Cl)s3)CC2)cc1)c1cccs1 | 2% |
| CS(=O)(=O)c1ccc(CNCc2cccc(-c3cccc(-c4nc5ccc(F)cc5[nH]4)c3)c2)cc1 | -3% |
| O=C(Cc1cnc[nH]1)Nc1ccc(-c2cccc(-c3nc4ccc(F)cc4[nH]3)c2)cc1 | 4% |
| CC(C)(C)OC(=O)N(Cc1cc(-n2nnnc2C(F)(F)F)ccc1O)[C@H]1CCCN(C(=O)OC(C)(C)C)[C@H]1c1ccccc1 | -5% |
| Cc1ccc(NCc2cccc(F)c2)cc1S(=O)(=O)N[C@@H]1CCN(C#N)C1 | -2% |
| Fc1ccc2ncc(Cl)c(CCN3CCC(NCc4cc5c(cn4)OCCO5)CC3)c2c1 | -4% |
| O=C(NCC1CCN(Cc2ccc(F)cc2)C1)c1cc(-c2cccc(C(F)(F)F)c2)cs1 (configuration not stated) | -2% |
| CN(C)CCOc1cc(NC(=O)Nc2ccc(-c3ccncc3)c(C(F)(F)F)c2)ccc1Cl | 3% |
| CCCCCCCc1ccc(-c2c(C)[nH]c(C)c(Cl)c2=O)cn1 | -2% |
| COc1ccc(CNCc2ccc(F)cc2)cc1-c1ccc(OC)c(S(=O)(=O)NCCN2CCCC2)c1 | 5% |
| c1ccc(COc2ccc(C3CCCCC3)cc2)nc1 | 0% |
| O=C(Nc1cccc(-c2ccc(-c3nc4ccc(F)cc4[nH]3)cc2)c1)c1cccnc1 | -4% |
| O=C(Cn1cc(C=C2SC(=NC3CCCC3)N(C3CCCC3)C2=O)c2ccccc21)N1CCCC1 | -1% |
| O=C(/C=C/c1ccc(Cl)c(Cl)c1)NC1CCN(CCCNC(=O)c2cccc(Cl)c2)CC1 | -2% |
| CCNc1cc(C(=O)N[C@@H](Cc2ccccc2)[C@H](O)CNCCc2ccccc2)cc(N2CCCC2=O)c1 | 2% |
| CC(CCc1ccccc1)NCC(O)c1ccc2c(c1)S(=O)(=O)c1ccccc1N2 (configuration not stated) | 0% |
| Cc1cc(OCc2ccncc2)cc2c1C(=O)CC(C)(C)O2 | -5% |
